We go through seven compounds from PubChem BioAssay (NCI).

Molecules are shown by their SMILES. Several values for one entry are separate records, joined by “and”; a condition that tells them apart may be missing. Equal entries are not always repeated. This is part of a sample that, as a whole, favours compounds with a hit. Of some 83,000 tested, about 20% had one in any assay.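 For each line, cells grew in 96-well plates with the test compound present at a single concentration for 48 hours.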 Activity calls are given as the source filed them. The calls were made as follows: active = growth percent below 10; inactive = the rest.

Test systems include NCI-H23 lung; NCI-H226 lung; NCI-H322M lung; HOP-62 NSCLC; NCI-H460 lung; HOP-92 NSCLC; NCI-H522 lung; A549/ATCC NSCLC; 786-0 renal; COLO 205 colon; DU-145 prostate; K-562 leukemia; MALME-3M melanoma; MDA-MB-231 breast; RXF 393 renal; SF-268 CNS; SF-295 CNS; SF-539 CNS; UACC-257 melanoma; M14 melanoma.
Common to all, as to assay: NCI-60 one-dose screen, 48 h (100 = growth as untreated, 0 = no growth, -100 = all killed)
Common to all, as to settings: 10 µM unless noted

As to `Nc1nc(CSc2n[nH]c(N)n2)nc(Nc2ccccc2)n1`, the growth with NCI-H23 lung was 102% (inactive); in the test on NCI-H226 lung, 101% (inactive); with NCI-H322M lung it was 97.8% (inactive); in the test on HOP-62 NSCLC, 106% (inactive); in the test with NCI-H460 lung, 103% (inactive); in the test with HOP-92 NSCLC it was 95.4% (inactive). Moreover, the growth in the test with NCI-H522 lung is 93.4% (inactive); in the test with A549/ATCC NSCLC it was 102% (inactive); in the test with 786-0 renal, 96% (inactive); in the test on COLO 205 colon it was 109% (inactive); in the test with DU-145 prostate, 104% (inactive); in the test with K-562 leukemia, 99.1% (inactive). The growth with MALME-3M melanoma was 104% (inactive); in the test on MDA-MB-231 breast, 105% (inactive); in the test with RXF 393 renal, 114% (inactive); in the test with SF-268 CNS it was 93.1% (inactive); with SF-295 CNS, 97.6% (inactive); in the test on SF-539 CNS it was 102% (inactive). Besides, the growth in the test with UACC-257 melanoma was 107% (inactive); in the test with M14 melanoma, 105% (inactive).

Regarding `Cc1nc2sc(C(=O)Nc3cccc4ccccc34)c(N)c2cc1C(=O)/C=C/c1ccccc1`, the growth was 9.08% (active) in the test with NCI-H23 lung; -59.4% (active) in the test with NCI-H226 lung; 24% (inactive) in the test on NCI-H322M lung; -21.1% (active) in the test with HOP-62 NSCLC; -34.2% (active) in the test with NCI-H460 lung; 28.3% (inactive) with HOP-92 NSCLC. Besides, the growth was -33.4% (active) in the test on NCI-H522 lung; 12.9% (inactive) with A549/ATCC NSCLC; -55.5% (active) in the test with 786-0 renal; -15% (active) with COLO 205 colon; -3.16% (active) with DU-145 prostate; 12% (inactive) in the test on K-562 leukemia. Further, the growth with MALME-3M melanoma is 34% (inactive); in the test on MDA-MB-231 breast, -16.2% (active); with RXF 393 renal, -87.2% (active); in the test on SF-268 CNS, 9.83% (active); with SF-295 CNS, -30.7% (active); in the test on SF-539 CNS it was -20.1% (active). Moreover, the growth is 68.9% (inactive) in the test on UACC-257 melanoma and -15.3% (active) with M14 melanoma.

In the case of `O=C(CCCCCCCCC(=O)N/N=C\c1ccccc1O)N/N=C\c1ccccc1O`, the growth in the test on NCI-H23 lung is 39.9% (inactive); in the test on NCI-H226 lung, -5.86% (active); in the test on NCI-H322M lung, 19.5% (inactive); in the test with HOP-62 NSCLC it was 0.588% (active); in the test on NCI-H460 lung, -11.3% (active); in the test with HOP-92 NSCLC it was 41.9% (inactive). Further, the growth in the test with NCI-H522 lung was 34.3% (inactive); in the test on A549/ATCC NSCLC, 17.1% (inactive); in the test on 786-0 renal it was 3.41% (active); in the test on COLO 205 colon, 43.1% (inactive); with DU-145 prostate it was 26.7% (inactive); in the test on K-562 leukemia, 16.4% (inactive). Also, the growth in the test with MALME-3M melanoma was 15.1% (inactive); in the test on MDA-MB-231 breast, 38.1% (inactive); in the test on RXF 393 renal, 31.1% (inactive); in the test on SF-268 CNS, 14.6% (inactive); in the test with SF-295 CNS, 36% (inactive); with SF-539 CNS it was 16.7% (inactive). For the same compound, the growth was 20.2% (inactive) in the test with UACC-257 melanoma and -9% (active) in the test with M14 melanoma.

`O=C(Nc1ccc2ccccc2c1)c1cc2ccccc2cc1O`: the growth with NCI-H23 lung was 81.5% (inactive); in the test on NCI-H226 lung, 91.6% (inactive); with NCI-H322M lung it was 75.7% (inactive); in the test on HOP-62 NSCLC it was 98.8% (inactive); in the test with NCI-H460 lung, 85.4% (inactive); in the test on HOP-92 NSCLC, 63.7% (inactive). The growth in the test on NCI-H522 lung is 62.6% (inactive); in the test with A549/ATCC NSCLC, 84.6% (inactive); in the test on 786-0 renal it was 85.6% (inactive); in the test with COLO 205 colon, 110% (inactive); with DU-145 prostate, 13.3% (inactive); in the test on K-562 leukemia, 71.1% (inactive). The growth in the test with MALME-3M melanoma was 58.5% (inactive); with MDA-MB-231 breast it was 104% (inactive); in the test with RXF 393 renal, 115% (inactive); with SF-268 CNS, 7.54% (active); with SF-295 CNS, 128% (inactive); with SF-539 CNS it was 105% (inactive). Further, the growth was 85.6% (inactive) with UACC-257 melanoma and 99% (inactive) in the test on M14 melanoma.

For `Cc1ccc(C(=O)Nc2ccc(CN3CCN(C)CC3)c(C(F)(F)F)c2)cc1C#Cc1cnc(N)cc1C#N`, the growth is -40.7% (active) in the test with NCI-H23 lung; 9.78% (active) with NCI-H226 lung; 12.4% (inactive) with NCI-H322M lung; -69.7% (active) with HOP-62 NSCLC; -80.7% (active) in the test with NCI-H460 lung; -39.8% (active) in the test with HOP-92 NSCLC. In addition, the growth in the test on NCI-H522 lung is -72.7% (active); in the test with A549/ATCC NSCLC, -84.7% (active); with 786-0 renal it was -73.8% (active); in the test on COLO 205 colon, -64.9% (active); with DU-145 prostate it was -53.1% (active); in the test on K-562 leukemia, -41.5% (active). Also, the growth with MALME-3M melanoma was -79.2% (active); in the test on MDA-MB-231 breast, -67% (active); in the test on RXF 393 renal, -88.6% (active); in the test with SF-268 CNS, -14.7% (active); in the test on SF-295 CNS, -68.1% (active); with SF-539 CNS, -94.8% (active). The results for the growth in the test with UACC-257 melanoma and with M14 melanoma were -23.6% (active) and -80.8% (active), respectively.

On to `N#Cc1cc(-c2ccnc(Nc3ccc(NC(=O)CCl)cc3)n2)ccc1N1CCCC1`, for which the growth was -31.3% (active) in the test with NCI-H23 lung; -12.4% (active) in the test with NCI-H226 lung; 53.4% (inactive) with NCI-H322M lung; -4.87% (active) in the test with HOP-62 NSCLC; -35.9% (active) with NCI-H460 lung; 28.4% (inactive) with HOP-92 NSCLC. For the same compound, the growth in the test on NCI-H522 lung is -41.3% (active); in the test with A549/ATCC NSCLC it was -26.7% (active); in the test with 786-0 renal, -14.6% (active); in the test on COLO 205 colon, -59.6% (active); with DU-145 prostate it was 17.1% (inactive); in the test with K-562 leukemia, 2.55% (active). The growth was -68.5% (active) with MALME-3M melanoma; -31.8% (active) in the test on MDA-MB-231 breast; -79.3% (active) in the test on RXF 393 renal; -8.99% (active) in the test on SF-268 CNS; -26.9% (active) with SF-295 CNS; -94.4% (active) with SF-539 CNS. For the same compound, the growth in the test on UACC-257 melanoma was 3.7% (active); in the test with M14 melanoma it was -40.9% (active).

On to `COc1cc(CNC(=O)CCCC/C=C/C(C)C)ccc1O`, for which the growth with NCI-H23 lung was 101% (inactive); with NCI-H226 lung, 94.2% (inactive) and 92.4% (inactive); with NCI-H322M lung, 124% (inactive) and 88.7% (inactive); in the test with HOP-62 NSCLC it was 89% (inactive) and 104% (inactive); in the test on NCI-H460 lung it was 106% (inactive) and 114% (inactive); in the test on HOP-92 NSCLC it was 84.4% (inactive). The growth in the test with NCI-H522 lung is 83.1% (inactive) and 75.5% (inactive); in the test on A549/ATCC NSCLC, 106% (inactive) and 115% (inactive); in the test with 786-0 renal, 107% (inactive) and 101% (inactive); in the test on COLO 205 colon it was 101% (inactive) and 111% (inactive); in the test with DU-145 prostate it was 112% (inactive) and 120% (inactive); in the test with K-562 leukemia, 84.1% (inactive) and 93.3% (inactive). Moreover, the growth in the test with MALME-3M melanoma was 154% (inactive) and 95.6% (inactive); with MDA-MB-231 breast, 85.1% (inactive) and 83.3% (inactive); in the test with RXF 393 renal, -46.1% (active) and 98.6% (inactive); in the test with SF-268 CNS, 84.9% (inactive) and 91.6% (inactive); in the test with SF-295 CNS it was 128% (inactive) and 107% (inactive); in the test on SF-539 CNS, 95.6% (inactive) and 90.7% (inactive). The growth is 119% (inactive) and 112% (inactive) in the test with UACC-257 melanoma; 117% (inactive) and 99.5% (inactive) with M14 melanoma.
